Our source for the sensor-assay potency score (higher = more potent) values is the OligoGym collection.
Note: reference of the scale not given here.

The first test addresses MARCH9. Briefly: pooled miR-30 sensor sort-seq; sequence = guide strand. The settings on record: shRNA.
With TGCATCTCCTCCTATGTCCTTG, the sensor-assay potency score (higher = more potent) was -0.947. Regarding TTGAAGATGCGGTAGACAGAGG, the sensor-assay potency score (higher = more potent) was -1.26. Still for that read-out and setting: as for ATTTAGGACCTTCCACTGCTGG, the figure is -1.22.

A further test has as its target MAST4. The test is described as above. The settings on record: shRNA.
With TTGCCTATTAAGCTTTTCCGGT, the sensor-assay potency score (higher = more potent) was -0.995.

In turn, TTCTGTGCTTTCTAATCGCTGC had a sensor-assay potency score (higher = more potent) of 0.164. For TAACTGATGCAACTTCTCCTGG, the sensor-assay potency score (higher = more potent) is -0.165.

Consider TTCACATCGGAGAAGCTCCTTG, for which the sensor-assay potency score (higher = more potent) was -0.392. On the same count and under the same terms, then TTTCTTTCGGAGGTAATCGATG, with -1.18; and TTTGTCCACAGAGTCTTCCTTC, with 0.0254; and TAGGTAGTAAAATTCTTCCGGA, with 0.168.

In the case of TTGGCCTTCAGCTTGTCGCGGT, the sensor-assay potency score (higher = more potent) is 0.119. Same read-out and setting: then TATACTTCAGTGATTTTCCAGG, with -0.751. On to TTGCTAATCAATTTAATCGTTT, for which the sensor-assay potency score (higher = more potent) was -0.519.

As to TTGCTTTTCACCAACAGCGGAC, the sensor-assay potency score (higher = more potent) is -0.756. Same read-out and setting: then TTTGCTTTTCACCAACAGCGGA, with -0.849.

In the next test the target is MATR3. Described as above. The settings on record: shRNA.
As for TTCACTTGTATCTTTGTTGGGA, the sensor-assay potency score (higher = more potent) is 0.73. Take TTGCTTTTGATCAAACTTCTGA: the sensor-assay potency score (higher = more potent) was -0.275. Still for that read-out and setting: as for TAAGCTTTTTCTTTGCTGCTGC, the figure is 0.692. In the case of TTTCTCAGACAGGTCAACCTTC, the sensor-assay potency score (higher = more potent) was 0.61.

In turn, TTCGGTTGAACTCTCAGTCTTC displayed a sensor-assay potency score (higher = more potent) of 0.606. On the same count and under the same terms, as for TTCTTGTTCTTTACCTTCGGTT, the figure is -0.715; as for TTTCTCACCATCTTCACCGGAC, -0.137. TTGAACTCTCAGTCTTCTGGGA: the sensor-assay potency score (higher = more potent) worked out at 0.368. Sequence TTGATCAAACTTCTGATCTGGC registered a sensor-assay potency score (higher = more potent) of 0.816. Take TATTCTTTGCAACTTCTTCATT: the sensor-assay potency score (higher = more potent) was -0.992. Consider TTGTGTAATAATCCACTGCGGC, for which the sensor-assay potency score (higher = more potent) was -0.905. With TATACCAACAGGAACATTGGGC, the sensor-assay potency score (higher = more potent) was determined as 0.454.

For the next test, the target named is MBD3. Described as above. The settings on record: shRNA.
With TCGTCGGTCACCATGAAGGCTT, the sensor-assay potency score (higher = more potent) is -0.866.

For the sequence TTGAAGATGGACGCCGTCTGGC, the sensor-assay potency score (higher = more potent) was -0.445.

For the sequence TTGGTAATCTTGGTCACCGGCT, the sensor-assay potency score (higher = more potent) is -0.729. Turning to TCGTCGTCGTCCTCAGCGCAGG, the sensor-assay potency score (higher = more potent) is -1.74. With ATCAGCATCTTGCCCGTGCGGA, the sensor-assay potency score (higher = more potent) is -0.991. Same read-out and setting: then TTGCTGCGGAACTTCTTCCCGC, with -0.815; and TTGCTCATCAGCATCTTGCCCG, with -0.234; and TTGGGGAGGTCCATGGTCTTGA, with -0.977. Regarding TTCTTCTCCCAGAAGAGCTGGC, the sensor-assay potency score (higher = more potent) is -0.362.

As for ATCTTGCTCATCAGCATCTTGC, the sensor-assay potency score (higher = more potent) was -1.63. For TCGCTCTTGACCTTGTTGCTGG, the sensor-assay potency score (higher = more potent) is -0.788. Take TAATCTTGGTCACCGGCTGCTT: the sensor-assay potency score (higher = more potent) is -0.615.
